Bioassay records: PubChem BioAssay, Fisher Drug Discovery Resource Center
NPYLR7 ag = mosquito NPYLR7 agonism; HEK293T NPYLR7/Galpha15, GCaMP6s calcium fluorescence; activation, % at 10 µM; 270,000 tested, 0.15% active; AID 1259423; in the data active means activation above about 40%
mcGAS lum = blocks mouse cGAS activity. Q8C6L5. recombinant cGAS, Kinase-Glo ATP depletion luminescence. inhibition, % at 12.5 µM. 160,000 tested, 0.15% active. AID 1259399
Target sequence (Q8C6L5 whole entry, looked up): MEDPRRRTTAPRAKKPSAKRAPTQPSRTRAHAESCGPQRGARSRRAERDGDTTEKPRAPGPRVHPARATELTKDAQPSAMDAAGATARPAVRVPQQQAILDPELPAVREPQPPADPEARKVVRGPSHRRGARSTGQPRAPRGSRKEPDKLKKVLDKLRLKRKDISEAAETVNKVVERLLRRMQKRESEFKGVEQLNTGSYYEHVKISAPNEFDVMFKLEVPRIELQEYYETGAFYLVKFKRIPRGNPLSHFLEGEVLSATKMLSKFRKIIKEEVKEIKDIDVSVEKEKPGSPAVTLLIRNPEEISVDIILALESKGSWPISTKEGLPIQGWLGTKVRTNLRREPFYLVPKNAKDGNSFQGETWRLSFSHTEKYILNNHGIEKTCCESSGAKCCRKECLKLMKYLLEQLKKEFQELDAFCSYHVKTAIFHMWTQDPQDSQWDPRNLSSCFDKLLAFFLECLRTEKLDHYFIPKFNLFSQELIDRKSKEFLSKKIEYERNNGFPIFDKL
hcGAS inh = inhibitors of human cGAS; 290,000 tested, 0.081% active; inhibition, % at 12.5 µM; recombinant h-cGAS, ATP depletion, Kinase-Glo luminescence
Numbers stand for hits; i = inactive; nt = not tested or not shown; ! = not confirmed by another sample. This is a sample that favours compounds with a hit; in the whole collection about 0.3% have one here. Unless noted, no stated cut-off is given here; in the data, active means inhibition above about 40%; inactive means the rest.

SMILES	NPYLR7 ag	mcGAS lum	hcGAS inh
Cc1noc(C)c1CC(=O)N1CCC2(CC1)N(CC1CC1)C(=O)CS2=O (centres undefined)	nt	i	i
COc1ccc(C)cc1NC(=O)C1CCCN1C(=O)c1cccs1 (centres undefined)	i	nt	i
CC(C)c1ccc(/C=C2\Oc3c(ccc4c3CN(C3CCS(=O)(=O)C3)CO4)C2=O)cc1 (centres undefined)	i	i	i
O=C1c2ccccc2C(=O)c2c(O)c(O)cc(O)c21	i	i	i
CCCC(C)c1nnc(NC(=O)Cc2[nH]nc3ccccc23)s1 (centres undefined)	i	nt	i
COc1cccc(CN(C(=O)c2cccc(F)c2)C2CC2)c1OCc1nc(CO)cs1	i	i	i
COC(=O)CCC(=O)c1ccc(Br)s1	i	i	i
CCOC(=O)Cn1c(=O)c2c(nc3n2CC(C)CN3c2ccc(C)cc2)n(C)c1=O (centres undefined)	i	i	i
O=C1C=C(Nc2ccc3ccccc3c2)CCC1	i	nt	i
CC(C)c1ccc(O)c(C(=O)N2CCN(c3ccc(C#N)cn3)CC2)c1	i	nt	i
COCC(=O)N1CCCC(N2CCN(c3cccc(C(F)(F)F)c3)CC2)C1 (centres undefined)	i	nt	i
O=C1/C(=C/c2csnn2)COc2c1ccc(Cl)c2Cl	i	nt	i
COc1ccc(-n2ccnc2-c2cccc(OC)c2OC)cn1	i	i	i
Cc1cccc(N2C(=O)c3cccc4c(N)ccc(c34)C2=O)c1	i	i	i
CCOc1cc(/C=C2/NC(=S)NC2=O)cc(Br)c1O	52	i	i
O=c1c2ccccc2nc(-c2ccccc2)n1NC(=S)Nc1ccccc1	nt	nt	i
COc1cc(/C=C2\SC(=S)N(c3cccc(C(=O)O)c3)C2=O)ccc1O	52	i	i
O=C(c1ccc(=O)n(Cc2ccc(F)cc2)n1)N1CCC(Cc2ccccc2)CC1	i	nt	i
CCn1cc(C(CC(=O)N2CCN(Cc3ccc4c(c3)OCO4)CC2)c2cc(OC)cc(OC)c2)c2ccccc21 (centres undefined)	nt	74	i
COc1cccc(CN2COc3ccc4c(c3C2)O/C(=C\c2ccncc2)C4=O)c1	66	i	i
O=C1c2cccc3c(Nc4ccccc4)ccc(c23)C(=O)N1c1ccccc1	53	i	i
COc1cc(C=C2COc3ccccc3C2=O)ccc1OCc1ccccc1	i	i	i
CC1C(=O)N(c2ccc(F)cc2F)CCN1C(=O)c1cccc(Br)c1 (centres undefined)	i	i	i
COc1ccc(NC[C@@H]2C=C(C)[C@H](Cc3nnc(C)o3)C[C@H]2C(C)C)cn1	55	i	i
O=C1Nc2ccccc2C1C=NN1CCOCC1 (centres undefined)	51	i	i
SMILES	NPYLR7 ag	mcGAS lum	hcGAS inh
Clc1ccc2c(N3CCCNCC3)ccnc2c1	i	i	i
CCN1CC(=Cc2cc(C)n(C3CC3)c2C)C(=O)C(=Cc2cc(C)n(C3CC3)c2C)C1	48	nt	i
O=C1NC(=S)SC1=Cc1ccc(C(=O)O)cc1	i	65	i
COCc1cc(C)nc(OCC(=O)N/N=C\c2cc(Br)cc(I)c2O)c1C#N	i	i	i
O=C1NC(=S)SC1=Cc1cccc(C(F)(F)F)c1	i	82	i
O=C1CCCN1c1ccc(Cn2nc3c(S(=O)(=O)N4CCCCC4)cccn3c2=O)cc1	i	i	i
O=C(Cn1c(=O)oc2ccccc21)N1CCN(c2ccccc2O)CC1	i	nt	i
Nc1ccc2c3c(cccc13)C(=O)N(c1ccccc1)C2=O	76	nt	i
CCN(Cn1nc(-c2ccc(C(C)(C)C)cc2)n(C)c1=S)C1CCS(=O)(=O)C1 (centres undefined)	i	nt	i
CCn1cc(C(CC(=O)NCc2ccc3c(c2)OCO3)c2cc(OC)cc(OC)c2)c2ccccc21 (centres undefined)	i	i	i
O=C(CCl)Nc1cc([N+](=O)[O-])ccc1Cl	i	52	i
CCN(CC(C)C#N)C(=O)Cc1ccc(CC(C)C)cc1 (centres undefined)	i	nt	i
Clc1ccc(-n2ncnc2-c2ccc3c(c2)OCO3)cc1	i	nt	i
N#CC(C#N)=Cc1cn(-c2ccccc2)nc1-c1cc2ccccc2o1	i	nt	i
O=C(Nc1ccc(-c2cscn2)cc1)C1CCCN(Cc2ccoc2)C1 (centres undefined)	i	nt	i
Brc1ccc2nc(SCc3nc4ccccc4n3Cc3ccccc3)[nH]c2c1	i	i	i
CO[C@@]1(NC(=O)C2SC(=C(C(N)=O)C(=O)O)S2)C(=O)N2C(C(=O)O)=C(CSc3nnnn3C)CS[C@@H]21 (some centres undefined)	i	nt	i
Cc1ccc2c(c1)CCCN2CC(=O)N(CCC(N)=O)c1ccccc1	100	i	i
N#CC(C#N)=C1C=C2C=C(N3CCN(Cc4ccccc4)CC3)CCC2CC1 (centres undefined)	47	nt	i
CC1C(=O)N(c2ccc(F)cc2F)CCN1C(=O)c1cccc(F)c1 (centres undefined)	i	72	i
Cc1nn(C)c(Cl)c1/C=C1/CCCc2c1nc1ccccc1c2C(=O)O	57	i	i
CC(C)NC(=O)C(C)N1CCc2onc(-c3ccc(C(F)(F)F)cc3)c2C1 (centres undefined)	135	i	i
COc1ccc(C2CCCCCN2CC(=O)N2CCNC2=O)cc1 (centres undefined)	i	nt	i
COc1ccc(-c2cnc(-c3ccc(CNC(=O)c4cc(OC)cc(OC)c4)cc3)[nH]2)cc1	i	i	i
Oc1ccccc1C1=NNC2(CC3CC2C2CCCC32)S1 (centres undefined)	i	nt	78
SMILES	NPYLR7 ag	mcGAS lum	hcGAS inh
COc1ccc(CCN2COc3ccc4c(c3C2)O/C(=C\c2cccnc2)C4=O)cc1	46	i	i
Cc1ccccc1Cc1nnc(NC(=O)C(=O)N2CCOCC2)s1	i	i	i
COCCN=Cc1cc(I)cc(I)c1O	51	nt	77
CCOC(=O)c1c(C)[nH]c(C(=O)N(C)Cc2ccco2)c1C	i	i	i
CCS(=O)(=O)NCc1ccccc1-c1ccc(Cn2cncn2)cc1	i	i	i
COc1ccc(-n2nc(C(=O)N3CCOCC3)c(=O)n(Cc3cccc(F)c3)c2=O)cc1	i	i	i
Cc1cccc(NS(=O)(=O)c2c(C)nn(C)c2Cl)c1C(=O)O	i	nt	i
CC(C)=CCN1CCN(Cc2cn(C)nc2C)CC1CCO (centres undefined)	i	i	i
CC(N)=C(C#N)C(=O)Cn1cc(C(F)(F)F)cc(Cl)c1=O	i	nt	i
Cc1cc(C)nc(SCc2cc(=O)c(OC(=O)C3c4ccccc4Oc4ccccc43)co2)n1	i	93	i
CCCCN(CCC(=O)NC1CCN(Cc2ccccc2)CC1)c1nc(Cc2ccc(C)cc2)ns1	i	i	i
COc1ccc(/C=C2\Oc3c4c(cc(C)c3C2=O)OCN(Cc2ccncc2)C4)cc1	i	i	i
CCc1nn(C(C)C(=O)NC)c(=O)c2cc3occc3n12 (centres undefined)	i	i	i
COCCCN(Cc1c(-c2ccc(F)cc2)noc1N1CCN(C)CC1)C(=O)C1CCCC1	i	i	i
CC(C)(CN1CCOCC1)NCc1cn[nH]c1-c1ccc(F)cc1	i	i	i
Cc1ccc(-c2ccc(/C=N\Nc3nc4nonc4nc3Nc3ccc(Br)cc3)o2)cc1Cl	i	84	i
O=C(N=Nc1c(O)[nH]c2ccc(Br)cc12)c1ccccc1Cl	72	i	i
